Compound activity (PubChem)
HT1080NT lethal: kills 2HG-producing HT-1080-NT fibrosarcoma cells; AID 686970; Potency, µM (titrated, usually from 46.1 µM), without a hit: at the highest dose activity, negative = less viability, actives largely listed as cytotoxic; HT-1080-NT fibrosarcoma viability, CellTiter-Glo ATP luminescence, 48 h; 360,000 compounds, 1.6% hits;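 note: NT is the 2HG producing partner of a matched IDH1 knockdown line; potency is the fitted concentration of half-maximal effect; 0% = DMSO-treated cells and -100% = media-only wells without cells; nearly all actives have a fitted effect of over 55% in size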
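750 cells/well, RPMI + 5% FBS; 2 h settle, compound pin-transfer, 48 h at 37 degrees C. CellTiter-Glo 10 min RT, luminescence. Normalized to DMSO and media-only wells.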
DT40 TDP1 CPT: growth inhibition of DT40 Tdp1-/-;hTDP1 cells with camptothecin (screen for TDP1 inhibitors) | chicken DT40 Tdp1-/-;hTDP1 cells + 20 nM CPT, ATP luminescence, 48 h | Potency, µM (top dose mostly 46.2 µM), for inactives: top-dose activity change, negative = growth inhibition, hits mostly inhibitors | 420,000 compounds, 12% hits | AID 686979; note: potency is the fitted concentration of half-maximal effect; nearly all actives have a fitted effect of over 55% in size
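Chicken DT40 Tdp1-/- cells stably complemented with human TDP1 were seeded at 400 cells/well in medium containing 20 nM camptothecin, exposed to pin-transferred compounds, and grown at 37 °C for at least 48 hr. Viability was read as ATP luminescence.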
HT1080 IDH1KD tx: toxicity to HT-1080 IDH1 knockdown cells (counter line). Potency, µM (top dose mostly 46.1 µM), for inactives: at the highest dose activity, negative = toxicity, hits mostly cytotoxic. AID 686971. HT-1080 IDH1 knockdown viability, ATP luminescence, 48 h. 360,000 compounds, 2% hits;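 note: potency is the fitted concentration of half-maximal effect; 0% = DMSO wells and -100% = cell-free medium wells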
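Cytotoxicity counter-line: IDH1KD HT-1080, 48 h, CellTiter-Glo. Curves classed by r2, magnitude and activity.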
IL1B secr inh: inhibitors of inflammasome signaling (IL-1 beta secretion); THP-1 LPS/ATP IL-1B secretion, AlphaLISA, 16 h; hits give low values; activity change, % at 57.5 µM; 360,000 compounds, 4.7% hits; in the data active = activity change below about -50%; inconclusive = mostly about -30% to -49%
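THP-1 cells pretreated 1 hr with compounds (up to 57.5 uM final), then stimulated with LPS (250 ng/mL final) plus ATP (1.25 mM final); secreted IL-1B measured by AlphaLISA after 16 hr, decreased signal indicating inhibition.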
DT40 TDP1 no CPT: qHTS for Inhibitors of human tyrosyl-DNA phosphodiesterase 1 (TDP1): qHTS in cells in absence of CPT. DT40 Tdp1-/- hTDP1 cells, no CPT, ATP luminescence, 48 h. Potency, µM (top dose mostly 46.2 µM), without a hit: at the highest dose activity change, negative = growth inhibition, actives largely listed as inhibitors. 420,000 compounds, 15% hits. AID 686978, 2013; note: potency is the fitted concentration of half-maximal effect; nearly all actives have a fitted effect of over 55% in size
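Chicken DT40 Tdp1-/- cells complemented with human TDP1, screened without camptothecin (DMSO vehicle only), 400 cells/well. Compounds pin-transferred, cells incubated at 37 °C for at least 48 hr. Growth read as ATP-dependent luminescence (CellTiter-Glo, 30 min at RT).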
Numbers without * were called inactive; ? = inconclusive; . = no result given; ! = not confirmed by another sample; [ ] = remark or other dose. Shown are actives, neighbours in structure and some others; about 19% of the full set was active somewhere. Unless noted, calls come from the whole dose curve; as a rule, active = well fitted curve in the direction sought with a large enough effect; inconclusive = small, poorly fitted or top-dose-only effect, or another doubt; inactive = no such curve, though single readings can be large; an effect the other way counts as inactive or inconclusive. Unless noted, % is set by controls: 0 for no effect and ±100 for the full control effect.

SMILES	HT1080NT lethal	DT40 TDP1 CPT	HT1080 IDH1KD tx	IL1B secr inh	DT40 TDP1 no CPT
Cc1cccc(C2=NCC(=O)N(CC(=O)NCc3ccco3)c3sc4c(c32)CCCC4)c1	?	?	?	-25	?
O=C1c2ccccc2-c2c1nc1c([n+]2[O-])CCCC1	9%	12µM*	16%	8	?
CN1CCc2cc(O)cc3c2[C@H]1Cc1ccc(O)c(O)c1-3	8.2µM*	1.6µM*	5.8µM*	-17	2.6µM*
CC(C)CCNC(=O)c1c(N)n(CC2CCCO2)c2nc3ccccc3nc12 (centres undefined)	?	26µM*	?	?	29µM*
COc1ccc(CN2CCCC(C(=O)c3cccc(Cl)c3)C2)cc1 (centres undefined)	-1%	?	-1%	-12	?
Cc1nc(CCl)cc(=O)[nH]1	0%	-29%	-13%	1	-11%
CCC(=NCc1ccco1)c1c(O)n(C)c(=O)n(C)c1=O	-21%	?	-3%	24	?
O=S(=O)(NCc1ccncc1)c1ccc(F)c(F)c1	2%	10µM*	-17%	2	6.5µM*
CC(=O)OC1C(=O)[C@]2(C)C(O)CC3OC[C@]3(OC(C)=O)C2[C@@H](OC(=O)c2ccccc2)[C@]2(O)CC(O)C(C)=C1C2(C)C (some centres undefined)	.	?	.	.	3.7µM*
C=CCn1c(O)c(C(C)=NCc2cc(OC)cc(OC)c2)c(=O)[nH]c1=O	3.7µM*	4.1µM*	5.8µM*	71	1.6µM*
C[C@H]1CCCC(=O)CCCCCc2cc(O)cc(O)c2C(=O)O1	?	?	?	25	18µM*
CCOC(=O)C1(c2ccccc2)CCN(CCC(=O)Nc2ccccc2OC)CC1	-4%	21µM*	4%	8	12µM*
CC1OC(O[C@@H]2C(O)CC(O[C@@H]3C(O)C[C@@H](OC4CC[C@]5(C)[C@H](CC[C@H]6[C@@H]5CC[C@]5(C)C(C7=CC(=O)OC7)C(O)C[C@@]65O)C4)OC3C)OC2C)CC(O)C1O (some centres undefined)	.	0%	.	.	-14%
Cc1cc(OC(=O)c2ccco2)c2c3c(c(=O)oc2c1)CCC3	0%	?	0%	0	23µM*
Cn1c(O)c(C(=Nc2ccccc2)SCc2ccc(Cl)cc2)c(=O)n(C)c1=O	?	4.6µM*	?	15	3.3µM*
S=C(NCCc1ccccc1)N1Cc2cc(N3CCCCC3)ccc2-n2nncc2C1	-4%	?	-7%	?	?
C=CCNC(=O)c1c(N)n(Cc2ccco2)c2nc3ccccc3nc12	?	7.3µM*	?	-14	15µM*
CCC(c1nnnn1-c1ccc2c(c1)OCCO2)N1CCC(n2c(=O)[nH]c3ccccc32)CC1 (centres undefined)	?	10µM*	?	-20	9.2µM*
COc1ccccc1CN1CCN(Cc2ccc(Cl)cc2)CC1	-3%	-20%	2%	-3	21µM*
COc1cc(NCCCn2cnc(C(=O)Nc3ccc(C)c(C)c3)n2)cc(OC)c1OC	3%	-22%	-1%	-18	?
CCC(=O)N1N=C2C3CCN(CC3)C2C1c1ccccc1 (centres undefined)	4%	-11%	13%	12	-8%
O=C(NCC1=C(c2ccc3ccccc3c2)C[C@@H]2CC[C@H]1N2Cc1ccco1)c1ccncc1	-5%	?	-17%	-8	?
COc1ccc(/C=C/C(=O)c2ccccc2)cc1COc1ccc(F)cc1	?	?	?	-52*	21µM*
O=C(Nc1ccc(Oc2ccccc2)cc1)c1ccc(F)c(S(=O)(=O)N2CCN(c3cccc(Cl)c3)CC2)c1	.	1.8µM*	.	.	3.7µM*
COc1ccc(C(C)=O)cc1CC(C(=O)c1ccc(F)cc1)N(C)C (centres undefined)	0%	1%	7%	22	-7%
SMILES	HT1080NT lethal	DT40 TDP1 CPT	HT1080 IDH1KD tx	IL1B secr inh	DT40 TDP1 no CPT
C[C@]12N[C@@H](Cc3ccccc31)c1ccccc12	.	-1%	.	.	-14%
O=S1(=O)N(CCN2CC=C(c3c[nH]c4cc(F)ccc34)CC2)c2cccc3c2N1CCC3	13µM*	9.2µM*	16µM*	-59*	16µM*
COc1ccc(-n2nnnc2C(c2cccc3ccccc23)N2CCC3(CC2)C(=O)NCN3c2ccccc2)cc1 (centres undefined)	-15%	-93%	-21%	?	9.2µM*
CC(C)NC(C)C	.	2%	.	.	0%
O=c1[nH]c(=S)n(C2CC2)c(O)c1/C=N/Nc1ccccc1	?	-7%	2.3µM*	-13	-9%
COc1ccc(CNC(=O)/C=C/c2ccc3[nH]cc(CCN(C)C)c3c2)cc1	-2%	-9%	-22%	-13	-4%
Cc1ccc(C(O)P(=O)(Oc2ccccc2)Oc2ccccc2)cc1 (centres undefined)	0%	0%	1%	-24	-9%
COc1cc2c(cc1OC)-c1c(OC)c(OC)cc3c1[C@H](C2)[N+](C)(C)CC3	1%	14%	0%	19	10%
N=C1c2ccccc2CN1c1ccc(F)c([N+](=O)[O-])c1	-15%	?	-4%	-99*	?
O=C(c1ccc(Cl)cc1)C1CCCN(Cc2cccc3cnccc23)C1 (centres undefined)	-3%	21µM*	-7%	-7	6.5µM*
COc1c(/C=C2/C(=O)NC(=O)N(C)C2=O)c(CCN(C)C(=O)c2ccccc2)cc2c1OCO2	6%	0%	9%	13	-15%
O=P(Oc1ccccc1)(Oc1ccccc1)C(Nc1ccccc1)c1ccccc1 (centres undefined)	-27%	?	-10%	0	16µM*
O=C(O)c1ccc(/C=C/c2nc3ccccc3c(=O)n2-c2ccc(Br)cc2)cc1	-5%	-29%	-20%	?	?
O=C(Nc1cccnc1)c1ccc(Cl)c(S(=O)(=O)N2CCCCCC2)c1	?	?	?	-21	?
COc1cc(-n2c(=S)[nH]c3ccccc3c2=O)c(Cl)cc1Cl	?	?	?	0	26µM*
Cc1cnc(SCc2ccccn2)nc1C1CCCN(C(=O)c2cccc(-c3cccc(F)c3)c2)C1 (centres undefined)	.	-7%[9.04 µM]	.	.	16µM*
COc1ccc(-c2nc3ccc(Br)cn3c2CC(=O)N2CCCC2)cc1OC	18%	-20%	4%	4	?
CC[C@H]1c2ccccc2[C@@H]2CC[C@H]1N2c1ccccc1	8%	-4%	1%	26	-7%
C[C@H](CO)N1C[C@H](C)[C@@H](CN(C)C(=O)c2ccc3c(c2)OCO3)Oc2cc(/C=C/c3ccccc3)ccc2S1(=O)=O	-21%	21µM*	-28%	?	8.2µM*
O=C1NC(=O)C(=Cc2csc3ccccc23)C(=O)N1	0%	16µM*	0%	-21	18µM*
O=C(N/N=C/c1c(O)n(CCc2ccccc2)c(=O)[nH]c1=O)c1ccccc1	-1%	-1%	3%	41	?
COc1cccc(CNCC(O)(c2ccc(Cl)cc2)c2ccc(Cl)cc2)c1	?	23µM*	?	-57*	23µM*
